Our source for the corrected activity, negative = more killing and z-score values is PubChem BioAssay AID1508625 (Wald Lab, School of Medicine, Case Western Reserve …, 2021).

The nature of this experiment: enhancers of NK cell killing of ovarian tumor cells, primary screen, imaging, OVCAR3, primary NK cells, calcein-AM imaging (AID 1508625).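 Note: compound given to NK cells 16 h before adding targets at 1.5 to 1 ratio.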 The following applies: OVCAR3 lysis by primary NK cells, at 5 µM; z-score: measured here: robust Z-score, single-point normalisation.

For `COc1ccc(-n2c(=S)[nH]c3cc(C(=O)N4CCOCC4)ccc3c2=O)cc1`, the corrected activity, negative = more killing is -10.1% and the z-score is -3.21.
The like results for `Cc1cccc(C)c1OCCCCCCN1CCOCC1` were, in that order, -1.15% and -0.473.
For `CCOc1cccc(-c2cc(C(=O)O)c3ccccc3n2)c1` the same measures were -4.28% and -1.76.
The like results for `CCOc1cc(C2Nc3ccccc3NC3=C2C(=O)CC(C)(C)C3)ccc1OC(C)=O` (stereo not given) were, in that order, 0.693% and 0.309.
For `COc1ccc(S(=O)(=O)N2CCN(C(=O)COc3ccc4ccccc4c3)CC2)cc1`, the corrected activity, negative = more killing was -2.15% and the z-score is -0.961.
For `COC(=O)c1c(NC(=O)c2cc3ccccc3c(=O)o2)sc2c1CCC(C)C2` (stereo not given) the same measures were -0.836% and -0.344.
For `COC(=O)c1ccc(COC(=O)c2cc3ccccc3oc2=O)cc1` the same measures were -2.06% and -1.15.
For `COCCCNC(=O)C1c2ccccc2C(=O)N(C)C1c1cccs1` (stereo not given) the same measures were -4.54% and -1.13.
Consider `Cc1c(C(=O)NCc2cccs2)oc2ccc(S(=O)(=O)N3CCC(C)CC3)cc12`, for which the corrected activity, negative = more killing is -7.39% and the z-score was -1.84.
For `O=C(Nc1cc2c(cc1C(=O)c1ccc(Br)cc1)OCCO2)c1ccc(Cl)cc1` the same measures were -4.2% and -1.3.
The like results for `O=[N+]([O-])c1ccc(N2CCCCC2)cc1NCCc1ccccc1` were, in that order, -2.78% and -0.86.
The like results for `CC(C(=O)NCCCN1CCOCC1)c1ccc([N+](=O)[O-])cc1` (stereo not given) were, in that order, -5.52% and -3.07.
Regarding `Cc1cc(Br)ccc1NC(=O)Cn1cnc2sc(C)c(S(=O)(=O)N3CCN(C)CC3)c2c1=O`, the corrected activity, negative = more killing was -7.06% and the z-score is -1.76.
The like results for `COc1ccc(S(=O)(=O)NCc2ccc(C(=O)N(C)Cc3ccco3)cc2)cc1` were, in that order, -7.7% and -1.89.
For `Cc1ccc(S(=O)(=O)n2nc(OC(=O)c3ccc(C)c(C)c3)cc2N)cc1` the same measures were -5.25% and -1.67.
